# Source: the supplement of paper PMC6522484
# ± gives the standard deviation of the averaged measurements.
# Key:
# DLD1 [1] = test: cell viability (CellTiter-Glo) relative to plate median (fraction of plate median); higher = more viable cells; details: 5 µM; treatment time 24 h; reporter: 7TFP
# Procedure, shortened: (§1)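 Colorectal cancer cell lines stably transduced with lentiviral TCF/Wnt firefly luciferase reporters (7TFP or TCF4/Wnt) were seeded in 384-well plates. 24 h later they received library compounds at a final 5 µM for 24 h. Parallel plates were read for firefly luciferase or CellTiterGlo luminescence on a Tecan F500 reader. Each well's signal was normalised to the plate median (webcellHTS2, additive, no log transformation), and the mean of two independent replicates is reported.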
# HCT116 = test: as above; details: 5 µM; treatment time 24 h; reporter: TCF4/Wnt
# Procedure, shortened: as §1
# SW480 [2] = test: as above; details: 5 µM; treatment time 24 h; reporter: 7TFP
# Procedure, shortened: as §1
# DLD1 [3] = test: TCF/Wnt firefly luciferase reporter signal relative to plate median (fraction of plate median); higher = higher Wnt reporter signal; details: 5 µM; treatment time 24 h; reporter: 7TFP
# Procedure, shortened: as §1
# SW480 [4] = test: as above; details: 5 µM; treatment time 24 h; reporter: 7TFP
# Procedure, shortened: as §1
Compound,cell viability (DLD1 [1]),cell viability (HCT116),cell viability (SW480 [2]),TCF/Wnt firefly luciferase reporter signal (DLD1 [3]),TCF/Wnt firefly luciferase reporter signal (SW480 [4])
COc1c2occc2c(OC)c2c(=O)cc(C)oc12,0.99 ± 0.057,0.969 ± 0.14,0.989 ± 0.016,1.2 ± 0.099,1.12 ± 0.042
COc1c2occc2cc2ccc(=O)oc12,1.04 ± 0.05,1.02 ± 0.089,1.05 ± 0.014,1.09 ± 0.21,1.1 ± 0.057
COc1cc(-c2coc3cc(O[C@@H]4O[C@H](CO)[C@@H](O)[C@H](O)[C@H]4O)c(OC)c(O)c3c2=O)cc(O)c1OC,1.1 ± 0.057,1.12 ± 0.078,1.09 ± 0.014,1.01 ± 0.15,0.885 ± 0.023
Nc1ccc(C(=O)O)c(O)c1,1.01 ± 0.021,1.06 ± 0.11,0.989 ± 0.013,1.04 ± 0.057,1.06 ± 0.1
Cc1c(OCC(F)(F)F)ccnc1C[S+]([O-])c1nc2ccccc2[nH]1 (stereo not given),1.07 ± 0.14,1.02 ± 0.061,0.932 ± 0.0014,1.09 ± 0.021,0.959 ± 0.011
CC(CCc1ccccc1)NCC(O)c1ccc(O)c(C(N)=O)c1 (stereo not given),1.01 ± 0.12,1.08 ± 0.014,0.943 ± 0.044,0.935 ± 0.012,0.939 ± 0.046
NC(=O)NCCC[C@H](N)C(=O)O,1 ± 0.12,1 ± 0.051,1.015 ± 0.0071,0.944 ± 0.043,0.864 ± 0.083
COC(=O)c1c(OC)cc2c(c1C)Oc1c(Cl)c(O)c(Cl)c(C)c1C(=O)O2,1.02 ± 0.036,1.04 ± 0.014,0.99 ± 0.0042,1.05 ± 0.085,0.954 ± 0.028
N[C@@H]1CONC1=O,1.04 ± 0.11,1.05 ± 0.035,1.04 ± 0.061,1.05 ± 0.028,0.969 ± 0.21
NC(=O)c1ncn([C@@H]2O[C@H](CO)[C@@H](O)[C@H]2O)n1,1.12 ± 0.035,1.04 ± 0.064,1.01 ± 0.021,1.22 ± 0.23,0.986 ± 0.09
COC1=C[C@@H](C)[C@@H]2C[C@H]3OC(=O)C[C@H]4C(C)=C(OC)C(=O)[C@H]([C@@]2(C)C1=O)[C@@]34C,0.975 ± 0.064,0.972 ± 0.054,0.979 ± 0.044,1.025 ± 0.0071,1
COc1cc(O)c2c(=O)cc(C)oc2c1CC=C(C)C,1.04 ± 0.057,1.06 ± 0.078,1.04 ± 0.035,0.91 ± 0.04,0.991 ± 0.15
CN1C(C(=O)Nc2ccccn2)=C(O)c2sccc2S1(=O)=O,0.932 ± 0.03,0.893 ± 0.011,0.9585 ± 0.00071,0.978 ± 0.073,1.09 ± 0.014
CCCCCCCCCCCCCc1ccco1,1.05,1.03 ± 0.021,1.02 ± 0.021,0.964 ± 0.14,0.987 ± 0.12
CC1(C)C[C@@H]2C(=O)CC[C@H]3O[C@]3(C)CC[C@H]21,1.09 ± 0.057,1.01 ± 0.073,1.02,1.03 ± 0.047,0.985 ± 0.036
COc1ccc2c(c1)OCC(Cc1ccc(OC)c(O)c1)C2=O (stereo not given),0.937 ± 0.0099,0.847 ± 0.043,1.09 ± 0.035,0.707 ± 0.13,0.883 ± 0.047
CC[C@H]1OC(=O)[C@H](C)[C@@H](O[C@H]2C[C@@](C)(OC)[C@@H](O)[C@H](C)O2)[C@H](C)[C@@H](O[C@@H]2O[C@H](C)C[C@H](N(C)C)[C@H]2O)[C@](C)(O)C[C@@H](C)[C@@H]2N[C@@H](COCCOC)O[C@H]([C@H]2C)[C@]1(C)O,1.02 ± 0.049,0.991 ± 0.027,0.931 ± 0.0028,0.975 ± 0.05,0.998 ± 0.045
CCCCOc1cc(C(=O)NCCN(CC)CC)c2ccccc2n1,0.973 ± 0.011,0.926 ± 0.1,0.984,0.831 ± 0.05,0.964 ± 0.045
C[C@H]1[C@H](C)CC[C@]2(C(=O)O)CC[C@]3(C)C(=CC[C@@H]4[C@@]5(C)CC[C@H](O)C(C)(C)[C@@H]5CC[C@]43C)[C@H]12,0.978 ± 0.014,1.04 ± 0.014,1.03 ± 0.021,1.07 ± 0.057,1.06 ± 0.014
CO/N=C1\CN(c2nc3c(cc2F)c(=O)c(C(=O)O)cn3C2CC2)CC1CN (stereo not given),1.04 ± 0.06,1.09 ± 0.057,0.995 ± 0.021,0.971 ± 0.11,1.06 ± 0.042
CC(=O)O[C@@H]1c2c(ccc3ccc(=O)oc23)OC(C)(C)[C@@H]1OC(=O)CC(C)C,0.979 ± 0.044,1.02 ± 0.029,0.931 ± 0.059,0.875 ± 0.066,0.959 ± 0.054
O=C1OC2(c3ccc(O)cc3Oc3cc(O)ccc32)c2ccccc21,1.01 ± 0.047,0.9885 ± 0.0064,1 ± 0.011,1.11 ± 0.085,1.07 ± 0.028
CN1CCN(C2=Nc3cc(Cl)ccc3Nc3ccccc32)CC1,1.12 ± 0.071,1.05 ± 0.1,1.005 ± 0.0071,0.916 ± 0.058,0.97 ± 0.043
COC(=O)Nc1nc2cc(C(=O)c3ccccc3)ccc2[nH]1,0.884 ± 0.069,0.801 ± 0.1,1 ± 0.028,0.896 ± 0.027,0.94 ± 0.023
CC(=O)OC1CCC2(C)C(=CCC3C2CCC2(C)C(C(C)CCCC(C)C)CCC32)C1 (stereo not given),1.04 ± 0.021,1.05 ± 0.12,0.964 ± 0.051,1.11 ± 0.19,1.11 ± 0.15
CC(C)C1=C2[C@H]3CCC4[C@@H]5[C@H](O[C@@H]6OC[C@@H](O)[C@H](O[C@@H]4O)C65O)[C@]3(C)CC[C@@]2(C)CC1 (stereo not given in full),0.915 ± 0.067,0.862 ± 0.11,0.938 ± 0.011,0.873 ± 0.014,0.968 ± 0.045
CCN(CC)CCNc1ccc(CO)c2sc3ccccc3c(=O)c12,1.1 ± 0.028,1.02 ± 0.014,0.995 ± 0.0057,1.16 ± 0.18,0.988 ± 0.1

Compound,cell viability (DLD1 [1]),cell viability (HCT116),cell viability (SW480 [2]),TCF/Wnt firefly luciferase reporter signal (DLD1 [3]),TCF/Wnt firefly luciferase reporter signal (SW480 [4])
C#C[C@]1(O)CC[C@H]2[C@@H]3CCC4=Cc5oncc5C[C@]4(C)[C@H]3CC[C@@]21C,1.06 ± 0.021,0.936 ± 0.029,1.01 ± 0.035,1.04,0.817 ± 0.046
CS(=O)(=O)c1ccc(C2=C(c3ccccc3)C(=O)OC2)cc1,1 ± 0.037,1.04 ± 0.042,0.9705 ± 0.0035,1.19 ± 0.092,1.05 ± 0.071
CCCNCC(O)COc1ccccc1C(=O)CCc1ccccc1 (stereo not given),0.96 ± 0.085,1.07 ± 0.22,0.927 ± 0.033,1.06 ± 0.091,0.883 ± 0.12
CC(=O)OCC(=O)[C@@]1(O)CC[C@H]2[C@@H]3C[C@H](C)C4=CC(=O)C=C[C@]4(C)[C@H]3[C@@H](O)C[C@@]21C [6alpha-METHYLPREDNISOLONE ACETATE],1.03 ± 0.05,0.957 ± 0.22,0.994 ± 0.037,0.904 ± 0.15,0.937 ± 0.073
CC1(C)O[C@@H]2[C@@H](CO[C@@]3(COS(N)(=O)=O)OC(C)(C)O[C@@H]23)O1,0.925 ± 0.042,1.04 ± 0.014,1.03 ± 0.052,1.12 ± 0.11,0.845 ± 0.12
O=C(O)C1=CCCNC1,1.01 ± 0.061,1.01 ± 0.037,1 ± 0.013,1.13 ± 0.028,1.04 ± 0.16
"CC(C)CC1NC(=O)C(NC(=O)c2ncccc2O)C(C)OC(=O)C(c2ccccc2)N(C)C(=O)C(C)NC(=O)C(C(C)C(C)C)N(C)C(=O)CN(C)C(=O)C2CCCN2C1=O (single isomer, unassigned; isomere) [Neoviridogrisein II (Isomere)]",0.904 ± 0.024,0.991 ± 0.07,1.02 ± 0.03,0.918 ± 0.1,0.937 ± 0.02
O=C(O)c1cc(O)c2c(c1)C(=O)c1cc(O)cc(O)c1C2=O,0.873 ± 0.11,0.866 ± 0.057,0.991 ± 0.013,0.926 ± 0.22,1.12 ± 0.11
O=C1c2ccccc2C(=O)c2c(O)c(O)cc(O)c21,1.02 ± 0.052,0.96 ± 0.14,1.09 ± 0.092,1.17 ± 0.028,0.873 ± 0.044
N[C@@H](C=O)[C@@H](O[C@@H]1O[C@H](C(=O)O)[C@@H](O)[C@H](O)[C@H]1O)[C@@H](O)[C@H](O)CO,1.02,1.14 ± 0.22,1 ± 0.054,0.939 ± 0.029,1 ± 0.078
COC(=O)N/N=C/c1c[n+]([O-])c2ccccc2[n+]1[O-],0.917 ± 0.13,0.998 ± 0.2,0.974 ± 0.021,0.919 ± 0.064,0.9245 ± 0.0092
C/C=C/C=C/C1C=CC2CC(C)CCC2C1(C)/C(O)=C1/C(=O)NC(C(C)O)C1=O (stereo not given) [Altersetin],1 ± 0.023,0.974 ± 0.018,1 ± 0.011,1 ± 0.043,0.923 ± 0.052
Cc1c(C(N)=O)cc([N+](=O)[O-])cc1[N+](=O)[O-],0.985 ± 0.035,0.926 ± 0.15,0.981 ± 0.056,0.9 ± 0.05,0.9925 ± 0.0064
"Oc1cccc2nc3c(O)cccc3nc12 [1,6-Phenazinediol]",1.12 ± 0.014,0.992 ± 0.069,1.01,1.12 ± 0.042,1.12 ± 0.12
CC1COc2c(N3CCN(C)CC3)c(F)cc3c(=O)c(C(=O)O)cn1c23 (stereo not given),0.995 ± 0.05,1.04 ± 0.16,0.91 ± 0.0099,0.93 ± 0.075,1.01 ± 0.088
C=CCCCCCCCCCCCC(O)CC(O)CO (stereo not given),1.1 ± 0.099,1.05 ± 0.11,1.05 ± 0.05,0.964 ± 0.05,1.03 ± 0.042
CC(=O)O[C@]1(C)CC[C@@]23C[C@H]1C(C)(C)[C@@H]2CC[C@H]3C,0.986 ± 0.035,0.918 ± 0.033,1 ± 0.067,1.05 ± 0.086,0.934 ± 0.017
CC(C)(C)NC[C@H](O)c1ccc(O)c(CO)c1,1.01 ± 0.13,0.93 ± 0.061,0.972 ± 0.069,1.02,1.07 ± 0.092
COc1ccc2c(c1)OCC(Cc1ccc(O)c(OC)c1)C2=O (stereo not given),0.99 ± 0.014,1.04 ± 0.07,0.915 ± 0.049,0.887 ± 0.066,0.971 ± 0.084
OCc1ccccc1O[C@@H]1O[C@H](CO)[C@@H](O)[C@H](O)[C@H]1O,0.971 ± 0.098,0.971 ± 0.056,0.969 ± 0.0042,0.862 ± 0.099,0.967 ± 0.042
C=C1CCC2C(CC2(C)C)C(=O)CCC1O (stereo not given),0.969 ± 0.037,0.962 ± 0.023,0.97 ± 0.0014,0.932 ± 0.025,0.9285 ± 0.0064
O=C(Oc1cc(OC(=O)c2ccccc2)c2c(c1)O[C@H](c1ccc(OC(=O)c3ccccc3)c(OC(=O)c3ccccc3)c1)[C@@H](OC(=O)c1ccccc1)C2)c1ccccc1,1.04 ± 0.059,1.065 ± 0.0071,1.06 ± 0.071,0.978 ± 0.046,0.972 ± 0.016
COc1cc2occ(-c3ccc(O)cc3)c(=O)c2cc1O [Kakkatin],1.04 ± 0.028,1.06 ± 0.14,1.01 ± 0.044,1.22 ± 0.028,1.09 ± 0.064
N#Cc1ccc2c(c1)N(CCCN1CCC(O)CC1)c1ccccc1S2,0.991 ± 0.07,0.931 ± 0.053,1.01 ± 0.069,0.981 ± 0.056,1.05 ± 0.071
Cc1onc(-c2ccccc2)c1-c1ccc(S(N)(=O)=O)cc1,0.844 ± 0.058,1.02 ± 0.03,1.05 ± 0.1,0.91 ± 0.044,0.956 ± 0.17
CC1=CC2C(C(C)C)CCC(C)(O)C2CC1 (stereo not given),0.97 ± 0.036,0.929 ± 0.011,0.969 ± 0.013,1.02 ± 0.11,0.957 ± 0.025
COc1cccc2c(C)cc(=O)[nH]c12,1.05 ± 0.15,1.07 ± 0.11,1.02 ± 0.09,1.05 ± 0.064,1.11 ± 0.085
